An excerpt weighted towards active compounds, which were near 28% of everything screened.
CYP2C9 inhib – blocks human cytochrome P450 2C9 | CYP2C9 Supersomes, luciferin-H conversion, luminescence | inhibition, % at 5 µM | 20% of 96,000 active | AID 777;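 active = blocking of liver enzyme CYP2C9 beyond about 50% at 5 µM, limit read from the data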
CYP2C9 act – CYP2C9 (human) activation. AID 1024. 1.4% of 96,000 active. P11712. recombinant CYP2C9, luciferin-H conversion, luminescence; stronger effect = higher value; factor 1 = untreated enzyme, 0 = blocked. activation factor at 5 µM;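 active = activation factor of 2 or more for CYP2C9 at a 5 µM dose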
CYP2C19 inhib – human CYP2C19 inhibition; P33261; CYP2C19 Supersomes, luciferin-H EGE luminescence, 30 min; inhibition, % at 5 µM; 21% of 96,000 active; AID 778;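 active = CYP2C19 inhibition above a set limit at 5 µM in the primary screen, cut at about 50% in these data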
Mac1 fbg inh – blocks human CD11b/CD18 adhesion to fibrinogen; P05107+P11215; K562 CD11b/CD18 adhesion to fibrinogen, ATPlite luminescence; Mn2+ added to activate the integrin; inhibition, % at 10 µM; 0.54% of 93,000 active; AID 1497;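 active = primary inhibition of 50% or more at 10 µM, then 40% or more on retest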
Target sequence (P05107 whole entry, looked up, other chains not shown): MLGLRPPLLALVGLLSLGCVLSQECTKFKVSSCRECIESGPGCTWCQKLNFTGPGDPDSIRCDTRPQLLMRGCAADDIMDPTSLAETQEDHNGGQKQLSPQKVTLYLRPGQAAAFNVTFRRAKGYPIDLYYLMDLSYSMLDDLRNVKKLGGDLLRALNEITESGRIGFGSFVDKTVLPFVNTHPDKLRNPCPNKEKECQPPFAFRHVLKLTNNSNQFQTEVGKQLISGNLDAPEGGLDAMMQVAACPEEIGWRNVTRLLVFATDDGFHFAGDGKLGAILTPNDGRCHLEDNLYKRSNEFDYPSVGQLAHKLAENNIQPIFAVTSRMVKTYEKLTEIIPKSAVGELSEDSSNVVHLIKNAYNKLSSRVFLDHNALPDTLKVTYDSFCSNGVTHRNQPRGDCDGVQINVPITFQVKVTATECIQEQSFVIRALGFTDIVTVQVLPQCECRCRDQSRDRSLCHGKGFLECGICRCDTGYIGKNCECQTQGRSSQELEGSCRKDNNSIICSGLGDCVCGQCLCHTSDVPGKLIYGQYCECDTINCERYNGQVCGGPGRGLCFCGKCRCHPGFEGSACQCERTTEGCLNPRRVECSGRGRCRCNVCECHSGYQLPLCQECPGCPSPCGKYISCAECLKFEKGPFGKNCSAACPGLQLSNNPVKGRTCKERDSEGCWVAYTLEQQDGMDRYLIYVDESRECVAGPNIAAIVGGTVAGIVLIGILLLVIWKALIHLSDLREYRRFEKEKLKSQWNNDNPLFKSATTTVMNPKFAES
CYP2C19 act – increases human CYP2C19 enzyme activity | P33261 | recombinant CYP2C19, luciferin-H EGE luminescence; stronger effect = higher value; 0 = fully inhibited enzyme, 1 = untreated enzyme | activation factor at 5 µM | 96,000 tested, under 10 active;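 active = activation factor of at least 2 at 5 µM in the primary screen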
Mac1 fbg enh – increases human CD11b/CD18 adhesion to fibrinogen | P05107+P11215 | K562 CD11b/CD18 adhesion to fibrinogen, ATPlite luminescence | activation, % at 10 µM | 0.07% of 93,000 active | AID 1499;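 active = 10 µM primary screen giving 50% or more activity, confirmed by 40% or more on retest at that dose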
Of the large screens only hits and unclear results are named; the others gave an inactive call.

Cc1cc(C)c2c(=O)[nH]c(SCC(=O)c3ccc(C(C)C)cc3)nc2n1	CYP2C9 inhib 50.8
Cn1c(Sc2ccc(Br)cc2)c(C=O)c2ccccc21	none
CCOC(=O)c1nnn(-c2nonc2N)c1CN1CCCCCC1	none
CNc1ncc(C(=O)c2ccc(Cl)c(Cl)c2)s1	CYP2C19 inhib 53 (no result: Mac1 fbg inh, Mac1 fbg enh)
Cc1cccc(N2CCN(C(c3cccs3)c3nnnn3C(C)(C)C)CC2)c1C (centres undefined)	CYP2C9 inhib 53.6
CCC(C(=O)Nc1cc(C)on1)c1ccccc1 (centres undefined)	CYP2C9 inhib 54.2, CYP2C19 inhib 65.2
COc1cccc(NC(=O)C(OC(=O)c2ccccc2NS(=O)(=O)c2cccs2)c2ccccc2)c1 (centres undefined)	none (no result: CYP2C9 inhib, CYP2C9 act, CYP2C19 inhib, CYP2C19 act)
Cc1cc(C)n2nc(SCC(=O)c3ccccc3)nc2n1	CYP2C19 inhib 59
Cc1ccc(CSCC(=O)N/N=C/c2sccc2C)cc1	CYP2C19 inhib 83.2
CC1=C(C(=O)OCc2ccccc2)C(c2ccccc2OC(F)F)NC(=O)N1 (centres undefined)	none
O=C(c1ccc(-c2ccc(Cl)cc2)o1)N1CCN(c2ccc([N+](=O)[O-])cc2Cl)CC1	CYP2C9 inhib 91.8, CYP2C19 inhib 69.8
Cn1c(=O)[nH]c(=O)c2c1nc(NCc1ccccc1)n2CCCc1ccccc1	none
COC(=O)c1cn(NC(=O)C2COc3ccccc3O2)c(=O)c2ccccc12 (centres undefined)	none (no result: Mac1 fbg inh, Mac1 fbg enh)
Cc1cc(C)c[n+](C(C)C(=O)c2ccc(-c3ccccc3)cc2)c1 (centres undefined)	none (no result: CYP2C9 inhib, CYP2C9 act, CYP2C19 inhib, CYP2C19 act)
O=C(COC(=O)Cc1ccsc1)Nc1ccc(S(=O)(=O)N2CCOCC2)cc1	none (no result: CYP2C9 inhib, CYP2C9 act, CYP2C19 inhib, CYP2C19 act)
Cc1cc(C(F)(F)F)n2ncc(C(=O)O)c2n1	CYP2C9 act 2
CCC1(C)Cc2c(sc3nnn(Cc4ccccc4Cl)c(=O)c23)CO1 (centres undefined)	CYP2C9 inhib 76 (no result: Mac1 fbg inh, Mac1 fbg enh)
Cn1cc(/C(Cc2ccccc2)=N\O)c2ccccc21	CYP2C19 inhib 58.6
CCN(CC)c1ccc(NC(=O)C2CCCN(S(=O)(=O)c3cccnc3)C2)c(C)c1 (centres undefined)	none
Cc1ccc(C(=O)CSc2nccn2-c2ccccc2)cc1	CYP2C19 inhib 56 (no result: Mac1 fbg inh, Mac1 fbg enh)
C/C(=N/NC(=O)c1cc2ccccc2cc1O)C1C(=O)c2ccccc2C1=O	CYP2C9 inhib 98.3, CYP2C19 inhib 91.4
CCCCn1c(N2CCC(Cc3ccccc3)CC2)nc2c1c(=O)[nH]c(=O)n2C	CYP2C19 inhib 66
CCSc1nnc(-c2ccncc2)n1Cc1ccccc1	none
CCCCn1c(NCc2ccccc2NS(=O)(=O)c2ccc(C)cc2)nc2ccccc21	CYP2C9 inhib 50.3 (no result: Mac1 fbg inh, Mac1 fbg enh)
O=c1c2ccccc2nnn1Cc1nnc(-c2ccccc2Br)o1	CYP2C19 inhib 82
CC1CCCCC1NC(=O)c1ccc(CNc2c(N3CCCC3)c(=O)c2=O)cc1 (centres undefined)	none
CCOC(=O)CNC(=O)CSc1ncnc2c1cnn2Cc1ccccc1	none
CC(Oc1ccccc1)C(=O)N1CCCc2ccccc21 (centres undefined)	CYP2C9 inhib 55.5, CYP2C19 inhib 90.8
CCN(CC(=O)Nc1ccc2c(c1)OCCO2)S(=O)(=O)c1ccc(C)cc1	CYP2C9 inhib 76
O=C(COc1ccccc1)n1nc(-c2ccc(Cl)cc2)nc1NCc1ccco1	CYP2C9 inhib 55.1, CYP2C19 inhib 69.1
O=S(=O)(NCCc1csc(-c2ccccc2)n1)c1ccc2c(c1)OCCO2	CYP2C19 inhib 89
Cc1cc(OCC(=O)Nc2ccc3c(c2)OCCO3)cc(C)c1Cl	none
O=C(c1ccccc1Oc1nnnn1-c1ccccc1)N1CCOCC1	none
CCc1ccc(C(=O)CN(C#N)c2nc(C)cc(C)n2)cc1	none (no result: Mac1 fbg inh, Mac1 fbg enh)
COc1ccc(C2N(c3cc(Cl)ccc3OC)C(=O)C3CCCN32)cc1OC (centres undefined)	CYP2C9 act 2
O=C(Nc1ccc2ccccc2c1)c1cccnc1	none
Cc1ccc2oc(-c3ccc(NC(=O)c4cccnc4)cc3)nc2c1	CYP2C9 inhib 63.3
O=C(COc1ccc2c(c1)CCC2)N1CCc2ccccc21	none
Cc1occc1C(=O)n1cnc2ccccc21	none
Clc1ccc(-c2nc3ncccn3c2Nc2ccc3c(c2)OCCO3)cc1	none (no result: Mac1 fbg inh, Mac1 fbg enh)
O=C(NCCN1CCOCC1)C1CCC(=O)N1C1CCCCC1 (centres undefined)	none (no result: Mac1 fbg inh, Mac1 fbg enh)
CC1(C)NC(=O)N(CC(=O)O)C1=O	none
Cc1sc2ncnc(NCCCn3ccnc3)c2c1C	CYP2C9 inhib 89.7, CYP2C19 inhib 92.3
CC(=O)N1CCCc2cc(S(=O)(=O)Nc3ccc4c(c3)OCO4)ccc21	CYP2C9 inhib 86.8, CYP2C19 inhib 98.6
CCc1nnc(NC(=O)CCC(=O)N2CCN(CCOc3ccc(C)cc3)CC2)s1	none
OCCNc1ncnc2c1ncn2Cc1ccccc1	none
Cc1c(N2C(=O)/C(=C\c3cccc4ccccc34)SC2=S)c(=O)n(-c2ccccc2)n1C	CYP2C19 inhib 71

Bioassay records deposited in PubChem BioAssay by Sanford-Burnham Center for Chemical Genomics.
